According to PubChem BioAssay AID1851 (National Center for Advancing Translational Sciences (NCATS), 2009):
The campaign covered roughly 16,000 compounds. About 4,000 (25%) were called active. About 26% were inconclusive and are not listed. These entries were drawn from the full list. Values without a mark were called inactive. Calls come from the whole dose curve; as a rule, active = well fitted curve in the direction sought with a large enough effect; inconclusive = small, poorly fitted or top-dose-only effect, or effect the other way; inactive = no such curve, though single readings can be large or run the other way.

These molecules were tested against Cytochrome P450 2C9 (Homo sapiens) (UniProt P11712) (assay: Cytochrome panel assay with activity outcomes). Conditions: recombinant CYP, pro-luciferin dealkylation, luminescence, p450-cyp2c9; series mostly up to 57.1 µM.
Chain of Cytochrome P450 2C9 (Homo sapiens) (P11712 whole entry, looked up): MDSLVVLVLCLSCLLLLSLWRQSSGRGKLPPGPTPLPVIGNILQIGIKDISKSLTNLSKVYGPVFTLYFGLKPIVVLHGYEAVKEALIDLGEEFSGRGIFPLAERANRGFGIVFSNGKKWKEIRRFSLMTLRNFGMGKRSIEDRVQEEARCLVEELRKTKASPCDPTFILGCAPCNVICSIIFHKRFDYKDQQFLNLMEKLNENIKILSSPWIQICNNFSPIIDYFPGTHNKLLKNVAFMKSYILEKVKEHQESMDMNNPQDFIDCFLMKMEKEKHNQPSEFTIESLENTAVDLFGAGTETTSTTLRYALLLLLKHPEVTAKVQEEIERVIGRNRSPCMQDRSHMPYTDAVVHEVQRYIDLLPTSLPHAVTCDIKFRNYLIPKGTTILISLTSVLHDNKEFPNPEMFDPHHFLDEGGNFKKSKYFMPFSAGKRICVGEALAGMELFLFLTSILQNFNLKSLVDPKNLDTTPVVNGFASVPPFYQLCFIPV
% is set by controls: 0 for no effect and ±100 for the full control effect.

Compound | AC50 | activity, negative = inhibition
CC1(C)CC(O)CC(C)(C)N1CC(O)COCCOc1ccc(Br)cc1 (stereo not given) | inactive | –
Nc1ncnc2c1cnn2-c1ccccc1 | inactive | –
CSC(N)=NCCC[C@@H](N)C(=O)O | inactive | –
COc1cnc(SCc2ccc(Cl)cc2)nc1Cl | 22.4 µM (active) | –
CCNC(=S)NNC(=O)c1cc(C)on1 | inactive | –
CC1=C(C(N)=O)C(c2cccs2)n2nc(-c3cccc(Cl)c3)nc2N1 (stereo not given) | 12.6 µM (active) | –
O=C(Nc1ccccc1)N1CCC2(CC1)CCN(C(=O)c1csnn1)CC2 | inactive | –
COc1ccc(C2N(c3ccccn3)C(=O)C3CCCN32)c(OC)c1 (stereo not given) | inactive | –
N#CCCn1c(=O)cnc2cnc(Oc3ccccc3)nc21 | inactive | –
O=C1C2C3c4ccccc4C(c4ccccc43)C2C(=O)N1c1nc(-c2ccccc2)cs1 (stereo not given) | 0.891 µM (active) | –
c1cnc(Nc2nc(-c3ccc4ccccc4c3)cs2)nc1 | inactive | –
O=c1c2c(n3cnnc3n1-c1ccccc1)-c1ccccc1CC21CCCCC1 | inactive | –
CN(C)c1ncc2nc(-c3ccc(F)cc3)c(=O)n(CCc3ccccc3)c2n1 | inactive | –
O=[N+]([O-])c1cccc(/C=N/Nc2cc(Cl)nc(-c3ccccc3)n2)c1 | inactive | –
CCCCCC1=C2CNC(CCC)(C(=O)OC)C=C2C(C)C1=O (stereo not given) | 10 µM (active) | –
O=C(O)CCCc1ccc2ccc3ccccc3c2c1 | – | 17.3% [at 11.4 µM]
CCOC(=O)NNC1CC(=O)N(c2ccc(OC)cc2)C1=O (stereo not given) | inactive | –
O=C(c1cccc(F)c1)N1CCC2(CCN(Cc3cc(C(F)(F)F)cc(C(F)(F)F)c3)CC2)CC1 | inactive | –
Cc1ccc(NC(=O)C2C3CCCC2C3c2ccccc2)cc1C (stereo not given) | inactive | –
O=C(NC(N1CCCC1)C(Cl)(Cl)Cl)c1ccccc1 (stereo not given) | inactive | –
NC(N)=Nc1nc2ccc([N+](=O)[O-])cc2[nH]1 | – | 9.74% [at 11.4 µM]
CC(=O)c1ccc(N2CCC(c3cc(-c4ccc(Cl)cc4)n[nH]3)CC2)c([N+](=O)[O-])c1 | 3.98 µM (active) | –
CC(C)(C)Cn1nc(-c2ccc(Cl)cc2)c2c(N)ncnc21 | inactive | –
COc1ccc(-c2cc(CNC(C)=O)on2)cc1 | inactive | –
CO[C@@H]1COC(=O)[C@H]2CCCN2C(=O)[C@@H](C)COC(=O)CCC[C@H]1C | – | 1.93% [at 11.4 µM]

Compound | AC50 | activity, negative = inhibition
C[N+]1(C)C[C@@H](O)C[C@@H]1C(=O)[O-] | inactive | –
CC(C)c1ccc(N2C(=O)CC(Sc3nc4ccccc4o3)C2=O)cc1 (stereo not given) | 2.24 µM (active) | –
O=C(Nc1nc2ccccc2n1CCN1CCCCC1)C1CCCCC1 | inactive | –
CCOC(=O)c1ccc(Nc2nc(-c3cccnc3)nc3ccccc23)cc1 | 5.01 µM (active) | –
Cc1ccc(C)c(CN2C(=O)C3CCCN3c3ccc(C#N)cc32)c1 (stereo not given) | 7.08 µM (active) | –
CN=C1S/C(=C\c2ccc(Sc3ccc(Cl)cc3)o2)C(=O)N1C | 1.26 µM (active) | –
COc1ccc([C@H]2Sc3ccccc3N(CCN(C)C)C(=O)[C@H]2OC(C)=O)cc1 | inactive | –
CC12c3ccccc3C(c3ccccc31)C1C(=O)N(Cc3cccnc3)C(=O)C12 (stereo not given) | 11.2 µM (active) | –
COc1c(/C=N/Nc2nc(N3CCCCC3)nc(N3CCCCC3)n2)cccc1[N+](=O)[O-] | inactive | –
CC(C)COc1ccc(C(=O)Nc2scc(-c3ccc(Cl)cc3Cl)c2C(N)=O)cc1 | 1.78 µM (active) | –
Cc1c(NC(=O)Nc2c(Cl)cccc2Cl)c(=O)n(-c2ccccc2)n1C | – | -2.44% [at 11.4 µM]
C[C@@H]1O[C@H](O[C@@H]2[C@@H](Oc3cc(O)c4c(c3)O[C@H](c3ccc(O)cc3)CC4=O)O[C@@H](CO)[C@@H](O)[C@H]2O)[C@@H](O)[C@H](O)[C@@H]1O | inactive | –
CCOc1ccccc1CNCCN1CCOCC1 | inactive | –
Cc1ccc(-n2c(N)c(C(=O)NCc3ccco3)sc2=S)cc1 | 14.1 µM (active) | –
Clc1ccc(-c2csc(N3CCC(c4ccccc4)C3)n2)cc1 (stereo not given) | 14.1 µM (active) | –
CCCN[C@@H](C)C(=O)Nc1ccccc1C | inactive | –
COc1ccc(C(=O)N2CCC3(CC2)CN(C(=O)Nc2ccccc2)C3)cc1 | inactive | –
Cc1noc(C)c1-c1ccc2ncnc(Nc3ccc(F)cc3)c2c1 | – | -13.2% [at 2.29 µM]
O=C(Cn1c(C(F)(F)F)nc2ccccc21)c1ccc(F)cc1 | 3.55 µM (active) | –
Cc1cccc(C)c1NC(=O)C(c1ccc(Cl)cc1Cl)N1CCCCC1 (stereo not given) | 14.1 µM (active) | –
COC(=O)[C@H](C)NC(=O)C/C=C\[C@@H](C)[C@H]1C=C[C@H](O)[C@@H](CO)O1 | – | -20.2% [at 11.4 µM]
CCCCc1c2ccccc2nc2[nH]c3ccccc3c12 | inactive | –
N#CCCn1c(=O)c(CCc2ccccc2)nc2cnc(Oc3ccccc3)nc21 | 7.94 µM (active) | –
Cc1c(C(=O)NN2CCN(C)CC2)cccc1[N+](=O)[O-] | inactive | –
O=C(Nc1ccccc1)N1CCCC2(CCN(C(=O)c3csnn3)CC2)C1 | inactive | –
